Experiment [1] has as its system chicken Androgen Receptor (AR), gene 422165. Briefly: ATG_chAR_XSP2: Attagene TRANS-FACTORIAL Multi-Species (XSP2) HepG2 Assay for chicken Androgen Receptor (AR) (AID 2283819).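 Note: hits raise reporter mRNA above DMSO so potency is for activation.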 A digest of the protocol:
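Readout is reporter mRNA induction via RT-PCR/capillary electrophoresis after 24 h chemical exposure, positive direction relative to DMSO. Transiently transfected HepG2 express chimeric chicken AR–GAL4; AR stimulated by 3 nM 6-alpha-fluorotestosterone and 1.5 nM norgestrel.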

For experiment [2], the system named is frog Estrogen Receptor (ER), gene 398734. Briefly: ATG_frER1_XSP2: Attagene TRANS-FACTORIAL Multi-Species (XSP2) HepG2 Assay for frog Estrogen Receptor (ER) (AID 2283821).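 Note: hits raise reporter mRNA above DMSO baseline so potency means agonist or activator.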 A digest of the protocol: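 Reporter mRNA induction, detected as fluorescence after RT-PCR and capillary electrophoresis, is the endpoint; activity is fitted upward against DMSO. Cells are human liver HepG2 carrying transfected NR-Gal4 chimeras with GAL4-UAS-driven reporters, harvested 24 h post-dosing.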

Experiment [3] deals with zebrafish Estrogen Receptor (ER2b), gene 317733. Briefly: ATG_zfER2b_XSP2: Attagene TRANS-FACTORIAL Multi-Species (XSP2) HepG2 Assay for zebrafish Estrogen Receptor (ER2b) (AID 2283823).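 Note: fitted upward as reporter gain over DMSO so potency reflects activation.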 A digest of the protocol: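 Read-out: fluorescent reporter mRNA, measured by RT-PCR then capillary electrophoresis after HpaI digestion. HepG2 cells carried transiently transfected multi-reporter TRANS constructs (NR-Gal4 chimeras); 24 h chemical exposure; activity scored upward versus DMSO control.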

Experiment [4] concerns frog Androgen Receptor (AR), gene 399456. Briefly: ATG_frAR_XSP2: Attagene TRANS-FACTORIAL Multi-Species (XSP2) HepG2 Assay for frog Androgen Receptor (AR) (AID 2283824).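 Note: reporter mRNA from GAL4-UAS units driven by Xenopus AR-Gal4 chimera; actives raise reporter signal above DMSO so AC50 reflects agonist-like induction.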 A digest of the protocol: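 Reporter transcript induction, read by RT-PCR with fluorescent capillary electrophoresis, in human liver HepG2 cells carrying an exogenous Xenopus AR-Gal4 fusion and GAL4-driven reporters; chemical exposure 24 hours, activity scored upward against DMSO controls.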

Experiment [5] concerns zebrafish Androgen Receptor (AR), gene 100005148. Briefly: ATG_zfAR_XSP2: Attagene TRANS-FACTORIAL Multi-Species (XSP2) HepG2 Assay for zebrafish Androgen Receptor (AR) (AID 2283825).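 Note: hits raise reporter mRNA above DMSO so AC50 reflects agonist-type gain.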 A digest of the protocol:
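After 24 h compound exposure in medium with 3 nM 6-alpha-fluorotestosterone plus 1.5 nM norgestrel, HepG2 cells carrying zebrafish AR–GAL4 reporter constructs were assessed for reporter mRNA gain by RT-PCR and capillary electrophoresis.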

Experiment [6] is described as follows: ATG_M_32_XSP2: Attagene TRANS-FACTORIAL Multi-Species (XSP2) HepG2 Assay for M19 Transcription Factor (Internal Marker) (AID 2283826). A digest of the protocol: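 HepG2 cells transiently transfected with GAL4-UAS reporter transcription units, dosed with compound for 24 h in presence of 3 nM 6-alpha-fluorotestosterone and 1.5 nM norgestrel; reporter mRNA quantified by RT-PCR, FAM labelling, HpaI digestion and capillary electrophoresis.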

For experiment [7], the target named is mouse Peroxisome Proliferator-activated Receptor gamma (PPARg), Pparg (gene 19016) (UniProt P37238). Briefly: ATG_mPPARg_XSP2: Attagene TRANS-FACTORIAL Multi-Species (XSP2) HepG2 Assay for mouse Peroxisome Proliferator-activated Receptor gamma (PPARg) (AID 2283830).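 Note: hits are gains in reporter mRNA above DMSO so AC50 marks activation.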 A digest of the protocol:
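Multiplexed TRANS reporter readout: after 24 h chemical exposure of transfected HepG2 cells (with 3 nM 6-alpha-fluorotestosterone, 1.5 nM norgestrel present), RNA reverse-transcribed, amplified, 6-FAM-labelled and resolved by capillary electrophoresis; mouse PPARg-Gal4 induction scored against DMSO.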

The subject of experiment [8] is frog Estrogen Receptor (ER2), gene 100174814. Briefly: ATG_frER2_XSP2: Attagene TRANS-FACTORIAL Multi-Species (XSP2) HepG2 Assay for frog Estrogen Receptor (ER2) (AID 2283828). The gist of the method:
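Cells were transfected with reporter constructs under GAL4-UAS control, dosed with chemicals for 24 h, then lysed for RNA; the frog ER2-driven reporter mRNA was quantified by capillary electrophoresis of labeled PCR fragments, with activity fitted upward from DMSO.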

Experiment [9] addresses Nuclear receptor subfamily 1 group I member 2 (Mus musculus) (UniProt O54915). Briefly: ATG_mPXR_XSP2: Attagene TRANS-FACTORIAL Multi-Species (XSP1) HepG2 Assay for mouse Pregnane X Receptor (PXR) (AID 2283831). A digest of the protocol:
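HepG2 cells transiently transfected with GAL4-UAS reporter units expressing chimeric NR-GAL4 proteins; reporter mRNA measured 24 h after dosing by RT-PCR with 6-FAM labelling and capillary electrophoresis, gain of signal relative to DMSO.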

The target of experiment [10] is Estrogen receptor (Homo sapiens) (UniProt P03372). Briefly: ATG_hERa_XSP2: Attagene TRANS-FACTORIAL Multi-Species (XSP2) HepG2 Assay for human Estrogen Receptor (ERa) (AID 2283827). The gist of the method: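 Trans-activation of exogenous human ERa-Gal4 chimera read in HepG2 as reporter transcript after 24 h exposure; medium included 3 nM 6-alpha-fluorotestosterone and 1.5 nM norgestrel. Quantified by RT-PCR with capillary electrophoresis, positive-direction fitting against DMSO.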

For orientation: AC50 means the concentration at which the activity in the assay is half-maximal.

Molecules are shown by their SMILES. Several values for one entry are separate records, joined by “and”; a condition that tells them apart may be missing. Equal values may be shown once. Inconclusive results are not listed. A structure can be active in one record and inactive in another. Activity calls are given as the source filed them. Rule for the calls: active = hit-call score of the fitted dose curve at least 0.9, where 1 is the maximum; inconclusive = response in the unintended direction; inactive = score below 0.9.

mouse Peroxisome Proliferator-activated Receptor gamma (PPARg), Pparg (gene 19016), sequence (P37238 whole entry, looked up, the tested form may be a part): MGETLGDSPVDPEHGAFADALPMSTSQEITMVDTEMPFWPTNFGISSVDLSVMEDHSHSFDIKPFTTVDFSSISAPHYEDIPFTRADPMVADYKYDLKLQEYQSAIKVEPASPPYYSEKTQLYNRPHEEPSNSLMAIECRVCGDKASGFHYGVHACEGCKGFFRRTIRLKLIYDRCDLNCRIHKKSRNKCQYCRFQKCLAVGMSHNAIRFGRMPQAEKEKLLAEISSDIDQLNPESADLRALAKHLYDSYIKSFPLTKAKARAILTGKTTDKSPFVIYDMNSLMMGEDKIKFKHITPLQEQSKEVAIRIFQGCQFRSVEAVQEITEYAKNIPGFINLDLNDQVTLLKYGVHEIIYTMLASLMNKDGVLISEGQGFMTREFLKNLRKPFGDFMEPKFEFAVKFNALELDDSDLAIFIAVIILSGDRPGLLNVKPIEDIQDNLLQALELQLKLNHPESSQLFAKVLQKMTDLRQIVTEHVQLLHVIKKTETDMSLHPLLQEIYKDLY
Nuclear receptor subfamily 1 group I member 2 (Mus musculus), sequence (O54915 whole entry, looked up, the tested form may be a part): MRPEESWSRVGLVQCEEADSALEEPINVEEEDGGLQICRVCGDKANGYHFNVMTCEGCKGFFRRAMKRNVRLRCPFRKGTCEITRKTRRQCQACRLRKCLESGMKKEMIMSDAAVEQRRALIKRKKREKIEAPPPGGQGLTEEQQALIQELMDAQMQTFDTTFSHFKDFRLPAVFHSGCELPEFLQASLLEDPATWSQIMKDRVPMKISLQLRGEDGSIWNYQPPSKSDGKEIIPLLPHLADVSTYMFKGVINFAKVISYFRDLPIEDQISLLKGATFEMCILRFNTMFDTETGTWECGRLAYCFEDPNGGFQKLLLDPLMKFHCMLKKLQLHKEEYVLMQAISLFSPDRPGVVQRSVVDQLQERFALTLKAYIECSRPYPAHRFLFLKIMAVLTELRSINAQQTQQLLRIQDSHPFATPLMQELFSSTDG
Estrogen receptor (Homo sapiens), sequence (P03372 whole entry, looked up, the tested form may be a part): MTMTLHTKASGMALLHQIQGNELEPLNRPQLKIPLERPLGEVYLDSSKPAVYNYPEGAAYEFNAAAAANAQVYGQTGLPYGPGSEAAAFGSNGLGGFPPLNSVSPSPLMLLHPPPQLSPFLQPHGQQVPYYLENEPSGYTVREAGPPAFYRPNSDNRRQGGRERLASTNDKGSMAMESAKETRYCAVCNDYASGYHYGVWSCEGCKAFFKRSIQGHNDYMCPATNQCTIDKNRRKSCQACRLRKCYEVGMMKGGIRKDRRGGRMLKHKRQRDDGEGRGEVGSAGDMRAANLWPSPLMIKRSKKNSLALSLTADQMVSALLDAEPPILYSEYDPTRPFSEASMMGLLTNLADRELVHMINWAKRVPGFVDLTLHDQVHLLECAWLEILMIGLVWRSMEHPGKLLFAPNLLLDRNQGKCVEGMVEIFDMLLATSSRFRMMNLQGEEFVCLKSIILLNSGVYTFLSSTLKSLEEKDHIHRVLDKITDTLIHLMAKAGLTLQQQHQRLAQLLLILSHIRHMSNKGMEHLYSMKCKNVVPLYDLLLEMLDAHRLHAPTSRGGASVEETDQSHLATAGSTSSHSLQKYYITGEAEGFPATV

As to `C[C@]12CCC(=O)C[C@@H]1CC[C@@H]1[C@@H]2CC[C@]2(C)[C@@H](O)CC[C@@H]12`, the AC50 is 0.198 µM (active) in [1] and 0.0457 µM (active) in experiment [4]. Besides, the compound was classed as inactive in experiment [2], in experiment [3], in [5], in experiment [6] and in experiment [7].

With `CC(C)(C)CC(C)(C)c1ccc(O)cc1`, the AC50 is 3.4 µM (active) in experiment [2], 5.17 µM (active) in experiment [3] and 4.83 µM (active) in experiment [8]. For the same compound, the result in experiment [9] was inactive.

`CC1(C)CCC(Cc2ccc(Cl)cc2)C1(O)Cn1cncn1` (stereo not given): the outcome in [2], in [6] and in [10] was inactive. Further, the AC50 in experiment [3] is 27.5 µM (active); in experiment [8], 26 µM (active); in experiment [7], 70.1 µM (active); in [9], 2.82 µM (active).

As to `CC12CC1(C)C(=O)N(c1cc(Cl)cc(Cl)c1)C2=O` (stereo not given), the compound was called inactive in experiment [2], in [3], in [6], in experiment [8] and in experiment [7]. Moreover, the concentration at half-maximal activity (AC50) in experiment [3] was 29.8 µM (active); in experiment [8] it was 100 µM (active); in [9], 8.41 µM (active) and 6.41 µM (active).

In the case of `C[C@H]1CCCC(=O)CCC/C=C/c2cc(O)cc(O)c2C(=O)O1`, the compound was called inactive in experiment [1], in experiment [8] and in [7]. In addition, the AC50 in experiment [2] is 7.04 nM (active) and 6.82 nM (active); in experiment [3], 27.1 nM (active) and 8.37 nM (active); in experiment [10] it was 3.41 nM (active) and 1.59 nM (active); in [8], 0.00566 µM (active).

Regarding `O=S(=O)(c1ccc(Cl)cc1)c1ccc(Cl)cc1`, the half-maximal activity concentration (AC50) in experiment [2] is 26.4 µM (active); in [3], 100 µM (active) and 27.1 µM (active); in experiment [10], 4.86 µM (active) and 27.8 µM (active); in experiment [8] it was 28 µM (active); in experiment [7] it was 16.3 µM (active) and 26.8 µM (active); in experiment [9] it was 4.34 µM (active) and 2.83 µM (active). The compound was classed as inactive in experiment [2] and in [8].

Consider `CC(C)(C)c1cc(O)ccc1O`, for which the outcome in [1], in [4], in experiment [6] and in experiment [9] was inactive. The AC50 in experiment [2] is 15.6 µM (active); in [3], 55.2 µM (active); in experiment [10], 33.1 µM (active); in experiment [8] it was 46.8 µM (active); in experiment [7] it was 70.6 µM (active).

In the case of `CC(C)C1CCC(Cc2ccc(Cl)cc2)C1(O)Cn1cncn1` (stereo not given), the compound was called inactive in [2], in [6], in experiment [10], in experiment [8] and in [7]. Further, the concentration at half-maximal activity (AC50) is 14.6 µM (active) and 2.83 µM (active) in experiment [3]; 7.95 µM (active) in experiment [10]; 14.3 µM (active) in experiment [8]; 10.2 µM (active) in experiment [7]; 715 nM (active) and 257 nM (active) in experiment [9].

Consider `Oc1ccc(-c2ccccc2)cc1`, for which the AC50 in [2] is 2.17 µM (active) and 811 nM (active); in experiment [3] it was 5.61 µM (active) and 3.05 µM (active); in experiment [8], 1.75 µM (active) and 690 nM (active); in experiment [7] it was 100 µM (active). The compound was classed as inactive in experiment [6], in experiment [7] and in experiment [9].

With `Clc1ccc(C2(Cn3cncn3)CC(Br)CO2)c(Cl)c1` (stereo not given), the AC50 in [2] was 9.65 µM (active) and 5.35 µM (active); in experiment [3], 51.4 µM (active) and 29.2 µM (active); in [10], 4.43 µM (active) and 6.56 µM (active); in experiment [8], 28.8 µM (active); in experiment [7] it was 62.7 µM (active); in [9] it was 3.32 µM (active) and 1.59 µM (active). In addition, the result in [6], in experiment [8] and in experiment [7] was inactive.

Consider `CC(=O)C=C(C)C`, for which the outcome in experiment [1], in experiment [2], in experiment [3], in experiment [5], in [6] and in experiment [10] was inactive. Moreover, the compound was called inactive in [7] and in experiment [9]. Also, in experiment [8], the AC50 was 183 µM (active).

As to `C[C@]12CC[C@H](O)CC1=CC[C@@H]1[C@@H]2CC[C@]2(C)C(=O)CC[C@@H]12`, the AC50 in [2] was 3.14 µM (active) and 1.55 µM (active); in experiment [3] it was 2.89 µM (active) and 1.73 µM (active); in [8], 3.43 µM (active) and 2.23 µM (active); in experiment [9], 6.42 µM (active) and 5.9 µM (active). For the same compound, the outcome in experiment [6] and in experiment [7] was inactive.

`Oc1c(I)cc(I)cc1I`: the compound was classed as inactive in experiment [2], in experiment [3], in experiment [6] and in experiment [9]. The AC50 in experiment [3] was 57.4 µM (active); in experiment [10] it was 3.11 µM (active); in [7] it was 18 µM (active) and 14.1 µM (active); in experiment [9], 56.6 µM (active).

Consider `O=C1C2(Cl)C3(Cl)C4(Cl)C(Cl)(Cl)C5(Cl)C3(Cl)C1(Cl)C5(Cl)C24Cl` (stereo not given), for which the compound was classed as inactive in experiment [2], in experiment [6], in experiment [8] and in experiment [7]. Moreover, the half-maximal activity concentration (AC50) in experiment [3] is 4.05 µM (active).

`COP(=O)(OC)O/C(=C\Cl)c1cc(Cl)c(Cl)cc1Cl`: the call in experiment [2], in experiment [6] and in [8] was inactive. For the same compound, the values for the AC50 in [3], in experiment [10] and in experiment [7] were 45.5 µM (active), 9.68 µM (active) and 14.8 µM (active), respectively.

(Values after PubChem BioAssay (EPA / NIEHS).)
